In PubChem BioAssay (Tox21):
Records with an inconclusive call do not appear. A call without a number means that no potency is given here. Calls of active or inactive are those of the source. Calls come from the whole dose curve; as a rule, active = well fitted cell-killing curve with a large enough effect in the repeat runs; inconclusive = weak or mixed curves, or effect the other way; inactive = flat fitted curve, though single readings scatter.

Experiments:
[1] = cAMP Responsive Elements (CRE) small molecule antagonists, cell-based qHTS assay: qHTS cell viability counter screen (AID 2060913); note: nearly all actives have a fitted effect of over 40% in size
Outline: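 CRE-bla HEK293T cells were seeded in assay medium with 10% dialyzed FBS, incubated 18 hrs at 37 C, then exposed to compounds plus 0.25 uM final NKH477 for 3 hrs. Viability was read by CellTiter-Glo luminescence after 30 min, in the same wells.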

[2] = cAMP Responsive Elements (CRE) small molecule agonists, cell-based qHTS assay: qHTS cell viability counter screen (AID 2060914);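 note: viability read after 3 h of compound exposure; nearly all actives have a fitted effect of over 50% in size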
Outline: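 CRE-bla HEK293T cells in 10% dialyzed FBS medium were exposed to compounds for 3 h at 37C after 18 h plating. CellTiter-Glo was then added in the same wells, and luminescence was read after 30 min at room temperature.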

With COCCc1ccc(OCC(O)CNC(C)C)cc1 (configuration not stated) the Potency [1] was “inactive” and the Potency [2] was “inactive”.

With COCc1ccc(COC)cc1 the Potency [1] was “inactive” and the Potency [2] was “inactive”.

With Cc1cc(S(=O)(=O)O)c(N)cc1Cl the Potency [1] was “inactive” and the Potency [2] was “inactive”.

For Oc1ccc(OCc2ccccc2)cc1, the Potency [1] was “inactive” and the Potency [2] was “inactive”.

For Cc1coc2ccccc2c1=O, the Potency [1] was “inactive” and the Potency [2] was “inactive”.

For CCCCCCC(=O)O, the Potency [1] was “inactive” and the Potency [2] was “inactive”.

For OC(Cn1cncn1)(Cn1cncn1)c1ccc(F)cc1F, the Potency [1] was “inactive” and the Potency [2] was “inactive”.

In the case of CCCC(C(=O)OCCN(CC)CC)(c1ccccc1)c1ccccc1, the Potency [1] is reported as “inactive” and the Potency [2] is reported as “inactive”.

In the case of CCN1CCN(c2cc(-c3ccc(F)cc3)c3c(n2)CCCCCC3)CC1, the viability change, negative = cytotoxic [1] is reported as -3.64% [at 18.9 µM] (inactive) and the activity change, negative = cytotoxicity [2] is reported as -20.1% [at 18.9 µM] (inactive).

With CCOC(=O)COc1ccc(C)cc1 the Potency [1] was “inactive” and the Potency [2] was “inactive”.

In the case of O=C(CCN1CCC(c2ccccc2)C1)c1ccc2c(c1)OCCO2 (configuration not stated), the Potency [1] is reported as “inactive” and the Potency [2] is reported as “inactive”.

In the case of CCOc1ccccc1O[C@H](c1ccccc1)[C@H]1CNCCO1, the Potency [1] is reported as “inactive” and the Potency [2] is reported as “inactive”.

In the case of CC(=O)/C=C/C=C1/C2CCC(C2)C1(C)C (configuration not stated), the Potency [1] is reported as “inactive” and the Potency [2] is reported as “inactive”.

In the case of NNc1nc(-c2ccccc2)cs1, the Potency [1] is reported as “inactive” and the Potency [2] is reported as “inactive”.

For C(=C(c1ccccc1)c1ccccc1)c1ccccc1, the Potency [1] was “inactive” and the Potency [2] was “inactive”.

With C[C@](N)(Cc1ccc(O)cc1)C(=O)O the viability change, negative = cytotoxic [1] was -1.28% [at 8.39 µM] (inactive) and the activity change, negative = cytotoxicity [2] was -8.98% [at 8.39 µM] (inactive).
